High-throughput results deposited in PubChem BioAssay by National Center for Advancing Translational Sciences (NCATS).
BAZ2B block – BAZ2B (human) inhibition. AlphaScreen BAZ2B-H3K14Ac peptide displacement. AID 504333. Potency, µM (top dose mostly 114 µM), without a hit: at the highest dose activity change, negative = inhibition, most hits filed as inhibitors. actives 4.4% (n = 360,000); further: on the % scale 0 is the no-effect control and ±100 the full control effect; nearly all actives have a fitted effect of over 60% in size
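Complex of BAZ2B and biotin-H3K14Ac (50 nM apiece) forms over 30 min at RT, then faces library compounds up to 110 uM for another 30 min; AlphaScreen beads added, 20 min dark incubation, luminescence read.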
JMJD2A Tudor – blocks the human JMJD2A Tudor domain; Potency, µM (top dose mostly 114 µM), for inactives: at the top dose activity change, negative = inhibition, usual class: inhibitors; O75164; AlphaScreen JMJD2A-Tudor / H3K4me3 peptide binding; AID 504339; actives 4.4% (n = 390,000); further: on the % scale 0 is the no-effect control and ±100 the full control effect; nearly all actives have a fitted effect of over 50% in size
Sfp inh – blocks B. subtilis Sfp PPTase activity | Q9F4F7 | Biochemical Sfp PPTase activity, qHTS | Potency, µM, for inactives: largest response in the series, negative = inhibition, hits mostly inhibitors | actives 3.5% (n = 310,000) | AID 1490;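 further: the enzyme is Sfp with the accession as filed and its product quenches rhodamine fluorescence; 0% = enzyme reaction without inhibitor and -100% = no enzyme wells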
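Compounds were incubated with enzyme (final 15 nM) for 15 min at room temperature before substrate addition started the reaction. Fluorescence at 525 nm excitation, 598 nm emission was recorded immediately and after 30 minutes.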
HP1b chromo inh – inhibitors of HP1-beta chromodomain binding to methylated histone tails | AlphaScreen HP1-beta / biotin-H3K9me3 peptide binding | Potency, µM (top dose mostly 114 µM), for inactives: at the highest dose activity change, negative = inhibition, actives largely listed as inhibitors | actives 0.56% (n = 390,000); further: nearly all actives have a fitted effect of over 70% in size
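AlphaScreen: HP1-beta (50 nM) preformed 30 min with biotin-H3(1-18)K9me3 peptide (50 nM) in PBS pH 7.4, 0.01% Tween-20. Compound added for 30 min at RT, then streptavidin donor/nickel chelate acceptor beads (10 ug/mL) for 30 min.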
G9a block – blocks human histone lysine methyltransferase G9a; Potency, µM (series often up to 102 µM), inactives show at the highest dose activity, negative = inhibition, actives largely listed as inhibitors; actives 8.8% (n = 350,000); AID 504332; G9a H3K9 monomethylation, AlphaScreen, 2 h; Q96KQ7; further: on the % scale 0 is the no-effect control and ±100 the full control effect; nearly all actives have a fitted effect of over 75% in size
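Methyltransferase reactions run at room temperature for 2 h (20 nM enzyme, 500 nM biotin-H3K9 peptide, 20 uM SAM) after a 15 min compound preincubation; product detected by AlphaScreen beads and anti-H3K9me1 antibody.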
An asterisk follows results filed as active; ? = inconclusive; nt = no result shown; [ ] = another dose, or the depositor's remark. This is a sample that favours compounds with a hit; in the whole collection about 12% have one here. The call rests on the fitted dose curve; in most records, active means well fitted curve in the direction sought with a large enough effect; inconclusive means small, poorly fitted or top-dose-only effect, or another doubt; inactive means no such curve, though single readings can be large; an effect the other way counts as inactive or inconclusive. Potency means the concentration at half of the fitted maximal effect.

SMILES	BAZ2B block	JMJD2A Tudor	Sfp inh	HP1b chromo inh	G9a block
C=CCn1c(-c2ccc(=O)n(Cc3ccccc3)c2)n[nH]c1=S	-23.2%	nt	-3.4%	nt	17.8µM*
COc1ccc(CNCC(O)COc2ccc(C(C)(C)c3ccccc3)cc2)cc1 (centres undefined)	39.8µM*	10µM*	56.2µM*	?	-0.3%[2.33 µM]
O=C(Nc1ccc(F)cc1)N1CCN(c2ncccn2)CC1	9.2%	-4.1%	14.9%	25.8%	4.4%
CCCCNC(=O)N(O)C1N(/N=C/c2cccs2)C(=S)SC1(C)C (centres undefined)	-11.8%	-13.8%	3.5%	47.0%	18.3%
CC(=O)c1ccc(Nc2ccc([N+](=O)[O-])c3nonc23)cc1	?	-29.6%	5.0%	-8.6%	?
COc1ccccc1NC(=O)Nc1nc(CC(=O)Nc2ccc(N(C)C)cc2)cs1	12.6µM*	25.1µM*	nt	39.8µM*	11.2µM*
CN(C)C(=O)c1ccc(-c2cncnc2NCc2cccs2)cc1	nt	nt	50.1µM*	nt	nt
CCCN1C(=O)/C(=C\C=C2/Sc3ccccc3N2CC)SC1=S	?	nt	-13.6%	nt	?
Cc1ccc(NC(=O)c2cc(N3C(=O)C=CC3=O)ccc2N2CCOCC2)cc1Cl	50.1µM*	20µM*	3.98µM*	?	1.58µM*
Cn1c(-c2ccccc2)n[nH]c1=S	-2.9%	22.4µM*	-18.4%	22.9%	nt
COc1ccccc1CNC(=O)C1CCN(S(=O)(=O)N2CC(C)CC(C)C2)CC1 (centres undefined)	-11.3%	-3.5%	10.5%	19.6%	-9.7%
CN(C)S(=O)(=O)c1ccc2[nH]cc(/C=C/c3nc4ccccc4c(=O)n3-c3ccccc3)c2c1	1.9%	-5.1%	4.9%	13.3%	nt
CCSC(=O)NC12CC3CC(CC(C3)C1)C2	10.6%	2.9%	-2.2%	13.8%	21.9%[59 µM]
Cc1nc2nc(SCC(=O)NCCc3ccc(Cl)cc3)nn2c(C)c1Cc1ccccc1Cl	-8.4%	-29.4%	nt	16.7%	-29.5%[59 µM]
Fc1ccccc1N=C1NN=C(c2ccccc2)CS1	-38.6%	-28.6%	?	-1.0%	?
C[C@@H]1CCC[C@]2(O[C@H](CCO)C[C@@H](O)[C@@H]2O)O1	nt	?	nt	12.1%	nt
COc1ccc(-n2c(Cc3cccn3C)nnc2SCC(=O)Nc2ccc(C)c(Cl)c2)cc1	?	?	-5.9%	-8.4%	44.7µM*
COC(=O)/C=C1\NCCSC1=O	4.0%	-2.2%	4.5%	22.5%	-28.1%
CCn1c(=O)c2sccc2n2c(CCCC(=O)N3CCN(c4ccccc4OC)CC3)nnc12	-26.9%	-13.6%	nt	23.5%	-24.6%[59 µM]
Cc1cc(C)n2nc(NCc3ccccc3Cl)nc2n1	-14.4%	-19.4%	nt	9.6%	-10.5%[59 µM]
COc1ccc(Cc2nn3c(-c4cc(OC)c(OC)c(OC)c4)nnc3s2)cc1	-7.3%	79.4µM*	-57.8%	?	?
Cc1ccc(C(=O)NNC(=O)CCC(=O)Nc2cccc(Cl)c2C)cc1	-7.5%	-1.4%	79.4µM*	31.3%	6.6%
COc1ccc(S(=O)(=O)Nc2ccc(N3CCOCC3)cc2)cc1[N+](=O)[O-]	-29.8%	-15.4%	-17.4%	33.3%	44.7µM*
COc1ccc2c(c1)c1ncn(CC3CCCO3)c(=O)c1n2C (centres undefined)	-1.3%	-17.8%	5.5%	3.1%	?
COCC(=O)N1CCC[C@@]2(CCN(C(=O)Nc3ccccc3)C2)C1	nt	nt	27.6%	nt	12.1%[12.7 µM]
SMILES	BAZ2B block	JMJD2A Tudor	Sfp inh	HP1b chromo inh	G9a block
O=C(c1ccc2ccccc2c1)N1CCCCC1	2.8%	-5.4%	15.6%	31.2%	13.8%
COc1ccc(CC(=O)NNC(=O)c2cc(C)[nH]n2)cc1	-15.8%	?	-15.5%	14.8%	22.1%
Cc1ccc(NC(=O)CSC2=C(C#N)C(c3ccco3)C3=C(CCCC3=O)N2)cc1 (centres undefined)	?	?	10µM*	25.4%	16.0%[12.7 µM]
Fc1ccc(CN2CCN(c3ncccn3)CC2)cc1	?	10µM*	-14.3%	?	10µM*
O=[N+]([O-])c1ccc2c(c1)[nH]c(=S)n2-c1ccccc1	?	?	-99.2%	-11.3%	3.16µM*
Brc1ccccc1OCCCOc1cccc2cccnc12	17.9%	24.3%	-2.3%	50.7%	18.3%[0.501 µM]
COc1ccc(C2CC(c3cccs3)=NN2C(=O)c2ccco2)cc1OC (centres undefined)	?	-27.0%	-9.3%	-8.6%	-3.4%[59 µM]
Cc1ccccc1CN1CCNC(=O)C1CC(=O)NCCN1CCCCC1=O (centres undefined)	-5.6%	-10.2%	14.0%	37.7%	79.4µM*
Cc1cc2nc(-c3ccc(SCc4ccccn4)nc3)[nH]c2cc1C	-32.7%	?	-11.4%	76.8%	-26.2%
Cc1ccc(CN2CCc3nc(N4CCN(c5ccccc5F)CC4)ncc3C2)cc1C	-18.5%	-20.5%	nt	37.5%	2.5%[59 µM]
FC(F)(F)c1ccc(-c2n[nH]c(=S)o2)nc1	-12.8%	0.0%	-1.2%	66.5%	39.8µM*
Cc1ccc(-n2c(C)cc(C(=O)NS(=O)(=O)c3ccc(C)cc3)c2C)cc1	?	-29.4%	-2.7%	2.2%	50.1µM*
Cc1[nH]n(C(N)=S)c(=O)c1N=Nc1ccc(S(=O)(=O)N2CCCCCC2)cc1	?	?	6.1%	?	-21.2%[59 µM]
O=C(Cc1cc(C(=O)O)c2ccccc2n1)Nc1ccccc1	11.5%	-9.8%	-0.9%	29.8%	35.5µM*
CC(C)(C)c1c(Cl)c(O)c(-c2ccccc2)c(=O)n1-c1ccccc1	17.8µM*	50.1µM*	-6.3%	?	nt
CC(=O)c1cc(NC(=O)c2cccc(C(F)(F)F)c2)c(=O)oc1C	-20.4%	-20.3%[11.4 µM]	14.1µM*	-11.7%	25.1µM*
S=c1nc[nH]c2c1[nH]c1ccc(Cl)cc12	-0.7%	4.47µM*	8.1%	71.9%	1.41µM*
COc1ccc(CNC(=O)CSc2cccc3cccnc23)cc1	1.2%	-18.2%	-5.3%	-13.6%	nt
NC(=O)C1CCN(C2=C(Cl)C(=O)c3ccccc3C2=O)CC1	25.1µM*	-29.3%	17.8µM*	?	11.2µM*
COc1ccc(S(=O)(=O)Nc2cccc(/C=C/C(=O)O)c2)cc1	-8.7%	-10.8%	?	42.4%	?
CCCCOC(=O)c1ccc(Nc2nc3ccc(C(=O)c4ccccc4)cc3n3cnnc23)cc1	-2.9%	-10.3%	nt	42.9%	-3.6%[59 µM]
CCCCCc1c2c(cc(O)c1C(=O)O)OC(=O)c1c(cc(OC)cc1C(=O)CCCC)O2	79.4µM*	-30.6%	6.1%	22.0%	-11.9%[59 µM]
COc1cc(NC(=O)c2csc3c2CCCC3)ncn1	-6.8%	-4.2%	-13.5%	17.7%	?
